What is called AC50 is the concentration giving half of the maximal activity seen.

A structure can be active in one record and inactive in another. The source made the active and inactive calls. The calls were made as follows: active = hit-call score of the fitted dose curve at least 0.9, where 1 is the maximum; inactive = score below 0.9.

A short description of this test: CCTE_Shafer_MEA_acute_cross_correlation_HWHM: CCTE's Neural Acute Assay for Cross Correlation at Half Width at Half Maximum, Shafer Lab (AID 2284026). The method, then:
CCTE_Shafer_MEA_acute assay is conducted using Axion Biosystems 48 well microelectrode array (MEA) plates and Maestro recording system. Each well of the MEA plate contains a grid of 16 microelectrodes embedded in the culture surface. Electrically active cells, such as neurons, can be cultured over the electrodes, and electrical activity in these cells can be recorded extracellularly. The spontaneous firing of neurons is captured from each electrode on a microsecond timescale providing both temporally and spatially precise data. […] The CCTE_Shafer_MEA_acute assay uses primary cultures of rat cortical neurons. As these cultures mature over time, neural networks develop functional activity and form cohesive networks in which electrical activity can be highly coordinated. Baseline 40-minute recordings are made on days post-plating 13 or 15, followed by a secondary 40-minute recording after chemical exposure.CCTE_Shafer_MEA_acute_cross_correlation_HWHM is a component of the CCTE_Shafer_MEA_acute assay. It measures the distance along the x-axis (phase lag) from the left half maximum height to the center of the cross-correlogram of action potential firing during a recording in a microelectrode array (MEA) using Axion Biosystems Maestro 768 channel amplifier with the AxIS adaptive spike detector. Smaller values indicate a narrower correlogram (greater synchrony). The recordings before and after chemical treatment are used to calculate a percent change in the half width at half maximum of the cross-correlogram in each well.Data from the assay component CCTE_Shafer_MEA_acute_cross_correlation_HWHM was analyzed into 1 assay endpoint. This assay endpoint, CCTE_Shafer_MEA_acute_cross_correlation_HWHM, was analyzed in the negative analysis fitting direction relative to DMSO as the negative control and baseline of activity. Using a type of functional reporter, gain or loss-of-signal activity can be used to understand electrical activity.
Spontaneous activity in the cortical cultures was recorded using an Axion Biosystems Maestro 768 channel amplifier and Axion Integrated Studios (AxIS) v1.8 (or later) software. The amplifier recorded from all channels simultaneously (gain = 1200 x; sampling rate = 12.5 kHz/channel): raw signals were filtered with a Butterworth band-pass filter (300-5000 Hz), which filters out slower local field potentials leaving only fast potentials, i.e., "spikes", arising from extracellular currents associated with action potentials (Pine 2006; Wheeler and Nam 2011). On-line spike detection of filtered signals was conducted with the AxIS adaptive spike detector, using a threshold of 8x the root mean squared (rms) noise on each channel. Any electrodes with rms noise levels greater than 5 uV were grounded (e.g., no data were recorded). Once grounded, an electrode was grounded for the duration of the experiment. All recordings were conducted at 37 C. Wells were deemed usable if on the day of the exposure >/= 10 electrodes were active (defined as >/= 5 spikes/min). On DIV 13 or 15, a minimum of three wells from one cortical culture preparation were treated with each compound (0.03-40 uM). Prior to recording baseline activity, each mwMEA plate was placed in the Maestro at 37 C and allowed to sit for 20 min while firing rates stabilized. Baseline activity (40 min) was recorded before the addition of each compound. An additional 40 min of spontaneous activity was recorded in the presence of each compound. Changes in network parameters relative to baseline were assessed following compound treatment.
For the compound `CC1(C)[C@H](C=C(Cl)Cl)[C@@H]1C(=O)O[C@@H](C#N)c1cccc(Oc2ccccc2)c1`, the AC50 was 15 µM (active).
Turning to `O=c1c2ccccc2c(=O)c2c1cc(Cl)c1[nH]c3c([nH]c12)c(Cl)cc1c(=O)c2ccccc2c(=O)c13`, the outcome was inactive.
Still for that read-out and setting: then `CP(=O)(O)CCC(N)C(=O)O` (stereo unspecified), with “inactive”.
Same read-out and setting: as for `c1cc[n+]2c(c1)-c1cccc[n+]1CC2`, the entry is “inactive”.
With `CC1(C)[C@H](C(=O)O[C@H](C#N)c2cccc(Oc3ccccc3)c2)[C@@H]1C=C(Br)Br`, the AC50 was 3.1 µM (active).
For `[Cd+2].[Cl-].[Cl-]`, the compound was called inactive.
Regarding `COc1ccc(CO)cc1`, the result was inactive.
On to `CP(=O)(O)CC[C@H](N)C(=O)O`, for which the AC50 was 36.5 µM (active) and the compound was called inactive.
`O=C(O)CNCP(=O)(O)O`: the outcome was inactive.
Regarding `O=[N+]([O-])O`, the call was inactive.
Take `Oc1ccc(C2(c3ccc(O)cc3)c3ccccc3-c3ccccc32)cc1`: the AC50 was 28.1 µM (active).
Take `C#CCN(C)[C@H](C)Cc1ccccc1`: the compound was called inactive.
On to `CCCC[N+](CCCC)(CCCC)CCCC`, for which the AC50 is 2.98 µM (active).
Same read-out and setting: as for `Cc1ccc(OP(=O)(Oc2ccc(C)cc2)Oc2ccc(C)cc2)cc1` (tested in a mixture with another compound), the figure is 8.25 µM (active).
In the case of `CC1(C)[C@@H](C=C(Cl)Cl)[C@@H]1C(=O)O[C@@H](C#N)c1ccc(F)c(Oc2ccccc2)c1`, the compound was called inactive.

The record behind these values is PubChem BioAssay (EPA / NIEHS).
